Screening results deposited in PubChem by National Center for Advancing Translational Sciences (NCATS).
GLP-1R inv ag: inverse agonists of human GLP-1 receptor. HEK293 GLP-1R CRE-luciferase, luminescence, 24 h; GLP-1R form is constitutively active. Potency, µM (top dose mostly 38.3 µM), inactives show at the highest dose activity change, negative = inhibition, most hits filed as inhibitors. 410,000 compounds, 1.6% hits. AID 624417; note: % is set by controls: 0 for no effect and ±100 for the full control effect; nearly all actives have a fitted effect of over 55% in size
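Readout was luciferase luminescence, measured 12 min after detection reagent at room temperature. Beforehand, GLP-1R reporter HEK293 cells had sat 12 h, then received compounds for 24 hr at 37 deg C.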
Pin1 inhibitor: blocks the human prolyl isomerase Pin1; Pin1 FP peptide displacement, HiFluor488, 10 min; Q13526; Potency, µM (top dose mostly 115 µM), inactives show at the top dose activity, negative = inhibition, hits mostly inhibitors; AID 504891; 390,000 compounds, 0.009% hits; active = well fitted inhibition curve with a large enough effect in the polarisation, with a control signal flat, not every such curve was filed as active; inconclusive = small, poorly fitted or top-dose-only effect, or effect the other way, or a change in a side signal; inactive = no such curve, though single readings can be large or run the other way; the % refers to the polarisation; note: % is set by controls: 0 for no effect and ±100 for the full control effect
Target sequence (Q13526 whole entry, looked up): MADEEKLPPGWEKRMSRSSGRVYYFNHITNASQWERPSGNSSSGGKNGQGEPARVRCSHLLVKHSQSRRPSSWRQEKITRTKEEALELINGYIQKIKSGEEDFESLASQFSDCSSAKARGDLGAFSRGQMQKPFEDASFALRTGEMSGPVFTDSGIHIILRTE
Tb PGK inh: blocks T. brucei phosphoglycerate kinase. P07378. PGK/GAPDH coupled, Kinase-Glo luminescence, 60 min. Potency, µM (titrated, usually from 57.5 µM), for the others: at the highest dose activity change, negative = inhibition, most hits filed as inhibitors. 380,000 compounds, 0.043% hits; note: % is set by controls: 0 for no effect and ±100 for the full control effect; nearly all actives have a fitted effect of over 60% in size
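Recombinant glycosomal PGK reaction used 1,3-bisphosphoglycerate generated in-well by GAPDH (100nM final) in 100mM TEA pH 7.6, 5mM MgCl2, 0.01% Tween-20. After 60 minutes at room temperature, ATP was read by Kinase-Glo Plus luminescence end-point.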
HEK293 tox: cytotoxic in the GLP-1 receptor inverse agonist counter-screen; HEK293 cAMP-luciferase reporter cells, luminescence, 24 h; Potency, µM (series often up to 38.3 µM), for inactives: at the highest dose activity change, negative = inhibition, usual class: inhibitors; 410,000 compounds, 0.13% hits; AID 624418;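 note: loss of luciferase light is scored as toxicity; % is set by controls: 0 for no effect and ±100 for the full control effect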
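Seeding density was 200 cells/uL; after overnight-length (12 h) culture, 23 nL compounds went on for 24 h at 37 °C. Readout used a luciferase detection reagent, luminescence taken after 12 min at room temperature.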
GLP-1R agonist: agonists of human GLP-1 receptor | P43220 | HEK293 GLP-1R CRE-luciferase, luminescence, 4-6 h; cells express a hypersensitive GLP-1R form | Potency, µM (top dose mostly 45.6 µM), inactives show at the top dose activation, actives largely listed as activators | 380,000 compounds, 0.007% hits | AID 624172; note: % of control where 0% means no effect
Tb PFK inh: T. brucei PFK enzyme inhibition | O15648 | T. brucei PFK, ADP-Glo luminescence | Potency, µM (highest dose often 57.5 µM), for inactives: at the highest dose activity, negative = inhibition, hits mostly inhibitors | 330,000 compounds, 0.17% hits | AID 485367;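 note: 0% = uninhibited 1x PFK enzyme wells and -100% = no-enzyme wells; nearly all actives have a fitted effect of over 60% in size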
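Luminescent ADP detection (ADP-Glo, two-step: ATP depletion then ADP-to-ATP conversion for luciferase) reported PFK activity after 45 min room-temperature reaction of 1.25 nM enzyme with 0.5 mM F6P and 0.1 mM ATP at pH 8.0.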
The depositor's hits bear a star. Shown are actives, neighbours in structure and some others; about 1.8% of the full set was active somewhere. Unless noted, calls come from the whole dose curve; as a rule, active = well fitted curve in the direction sought with a large enough effect; inconclusive = small, poorly fitted or top-dose-only effect, or another doubt; inactive = no such curve, though single readings can be large; an effect the other way counts as inactive or inconclusive. Potency is the fitted concentration of half-maximal effect.

How did O=C(CNC(=O)c1cccc(Cl)c1)OC(C(=O)Nc1cc(C(F)(F)F)ccc1Cl)c1ccccc1 (stereo not given) do in these assays?
Pin1 inhibitor: 20.3%

Results for O=C1CCc2cc(S(=O)(=O)Nc3cccc(C(F)(F)F)c3)ccc2N1 ?
Pin1 inhibitor: 2.6%

What do the screens show for `COC(=O)c1sccc1NC(=O)CSc1ccccc1NS(=O)(=O)c1ccc(Cl)cc1`?
GLP-1R inv ag: 10µM*; Pin1 inhibitor: 1.4%; Tb PGK inh: 0.2%; HEK293 tox: -16.3%; GLP-1R agonist: -0.2%; Tb PFK inh: -5.0%

How did CC(=O)C1=C(c2ccc(Br)cc2)C(=O)c2ccccc2C1=O do in these assays?
GLP-1R inv ag: inconclusive; Pin1 inhibitor: 7.3%; Tb PGK inh: -0.9%; HEK293 tox: 3.55µM*; GLP-1R agonist: -32.1%; Tb PFK inh: 3.6%

What do the screens show for `Cn1c(-c2c(N)n(CCc3ccccc3)c3nc4ccccc4nc23)nc2ccccc21`?
GLP-1R inv ag: inconclusive; Pin1 inhibitor: inconclusive; Tb PGK inh: -4.6%; HEK293 tox: 428.2%; GLP-1R agonist: -5.6%; Tb PFK inh: -0.5%

How did c1ccc(-c2cnc(-c3cccnc3)o2)cc1 do in these assays?
GLP-1R inv ag: 131.3%; Pin1 inhibitor: -0.7%; Tb PGK inh: -9.7%; HEK293 tox: 0.2%; GLP-1R agonist: inconclusive; Tb PFK inh: 1.7%

How did Cc1ccc(NC(=O)CCC(=O)N2Cc3ccccc3Oc3ncccc32)cc1F do in these assays?
GLP-1R inv ag: -7.5%; Pin1 inhibitor: -9.0%; Tb PGK inh: 11.0%; HEK293 tox: -4.6%

Results for CC(C)c1ccc(Nc2c(-c3ccccc3O)nc3cnccn23)cc1 ?
GLP-1R inv ag: 10µM*; Pin1 inhibitor: 0.4%; Tb PGK inh: 11.7%; HEK293 tox: 0.6%; GLP-1R agonist: -7.1%

What do the screens show for `Cc1noc(C)c1CSCC(=O)Nc1cc(Cl)ccc1N1CCCCC1`?
GLP-1R inv ag: 11.2µM*; Pin1 inhibitor: 10.4%; Tb PGK inh: 7.3%; HEK293 tox: 7.0%; GLP-1R agonist: -2.7%; Tb PFK inh: -1.0%

What do the screens show for `O=C(Nc1ccc2ccccc2c1)c1ccc(Cl)cc1`?
GLP-1R inv ag: -25.3%; Pin1 inhibitor: -1.3%; Tb PGK inh: -3.2%; HEK293 tox: -4.6%; GLP-1R agonist: -1.8%; Tb PFK inh: 2.7%

What do the screens show for `O=C(NN=C1c2ccccc2-c2ccccc21)c1ccccc1`?
GLP-1R inv ag: inconclusive; Pin1 inhibitor: 1.8%; Tb PGK inh: 5.1%; HEK293 tox: inconclusive; GLP-1R agonist: 7.9%; Tb PFK inh: inconclusive

Results for CC1=C(C(=O)Nc2ccccc2F)C(c2ccsc2)C2=C(CC(C)(C)CC2=O)N1 (stereo not given) ?
GLP-1R inv ag: inconclusive; Pin1 inhibitor: -0.3%; Tb PGK inh: 3.8%; HEK293 tox: -12.7%; GLP-1R agonist: 3.8%; Tb PFK inh: -3.0%

Results for CCOC(=O)c1c(NC(=O)CSc2nnc(-c3c[nH]c4ccccc34)n2CCOC)sc2c1CCCC2 ?
GLP-1R inv ag: 11.2µM*; Pin1 inhibitor: 9.2%; Tb PGK inh: -1.9%; HEK293 tox: -12.9%; GLP-1R agonist: -1.0%; Tb PFK inh: -0.6%

What do the screens show for `Cn1c(=N)n(CC(=O)c2ccccc2)c2ccccc21`?
GLP-1R inv ag: 11.2µM*; Pin1 inhibitor: -3.2%; Tb PGK inh: inactive; HEK293 tox: -17.7%; GLP-1R agonist: -1.5%; Tb PFK inh: 1.5%

How did O=C(NCCCc1cnc[nH]1)NCCCN(Cc1ccc(Cl)c(Cl)c1)c1ccc(Br)cn1 do in these assays?
Pin1 inhibitor: 10.0%
